“And” between values parts separate entries of the source, which are not always exact repeats. Equal entries are not always repeated. Inconclusive results are not listed. The source made the active and inactive calls. Calls come from the whole dose curve; as a rule, active = well fitted cell-killing curve with a large enough effect in the repeat runs; inconclusive = weak or mixed curves, or effect the other way; inactive = no such curve, though single readings can be large or run the other way.
Assay: Caspase-3/7 induction in CHO-K1 cells by small molecules, qHTS cell viability counter screen (AID 1346979); note: nearly all actives have a fitted effect of over 35% in size
Conditions: CellTiter-Fluor fluorescence, 17 h; series mostly up to 92.4 µM; activity change, negative = cytotoxicity: at the top concentration
Text: National Center for Advancing Translational Sciences [NCATS]
NIH Chemical Genomics Center [NCGC]
U.S. Environmental Protection Agency [EPA]
National Institutes of Environmental Health Sciences [NIEHS]
National Toxicology Program [NTP]
U.S. Food and Drug Administration [FDA]
Apoptosis is a process of programmed cell death and plays a central role in the development of multicellular organisms. It is a highly regulated process and induces cell death by activating caspases, which are the members of cysteine aspartic acid-specific protease (caspase) family. Caspases involved in apoptosis are classified by their mechanism of action as initiator caspases (caspase-2, -8, -9 and -10) and executioner caspases (caspase-3, -6, and -7). Inhibition of apoptosis results in number of cancers, autoimmune diseases, inflammatory diseases and viral infection. To identify small molecule compounds that induce apoptosis, a homogeneous, luminescent Caspase-Glo 3/7 assay was used. Wild type CHO-K1 cells were used to screen Tox21 libraries for identifying caspase-3/7 activity inducers. Also cytotoxicity of the compounds was tested in parallel by measuring the cell viability using CellTiter-Fluor assay system in the same wells.
Tox21 Assay Protocol Summary:
CHO-K1 cells were dispensed at 1,500 per well in 5uL of culture medium into white solid bottom 1536-well plates (Corning Life Sciences, Corning, NY) using a Multidrop Combi (Thermo Scientific, Waltham, MA) dispenser. The assay plates were incubated at 37 C and 5% CO2 for 5hr, and then 23nL of compounds dissolved in DMSO and positive control were transferred using a Pintool station (Wako, San Diego, CA). The assay plates were incubated at 37C and 5% CO2 for 17hr. For cytotoxicity read, after 16hr incubation at 37C, 1uL CellTiter-Fluor reagent (Promega Corporation, Madison, WI) was added to each well of the assay plates using Flying Reagent Dispenser (FRD, Aurora Discovery, San Diego, CA). After 1hr incubation at 37C and 5% CO2, the fluorescence signal was quantified using a ViewLux plate reader (PerkinElmer, Shelton, CT).
In the case of `CCCCCCCCCCCC(=O)NCCCN(C)C`, the Potency was 54.5 µM (active).
With `N=C1N=C(N)c2cc3ccccc3cc21` the Potency was 25.8 µM (active).
For `CCCCCCCC/C=C/CCCCCCCC1=NCCN1CCO`, the Potency was 54.5 µM (active).
With `O=C(OC[C@H]1O[C@@H](OC(=O)c2cc(O)c(O)c(OC(=O)c3cc(O)c(O)c(O)c3)c2)[C@H](OC(=O)c2cc(O)c(O)c(OC(=O)c3cc(O)c(O)c(O)c3)c2)[C@@H](OC(=O)c2cc(O)c(O)c(OC(=O)c3cc(O)c(O)c(O)c3)c2)[C@@H]1OC(=O)c1cc(O)c(O)c(OC(=O)c2cc(O)c(O)c(O)c2)c1)c1cc(O)c(O)c(OC(=O)c2cc(O)c(O)c(O)c2)c1` the Potency was 16.5 µM (active).
For `NNc1nc(-c2ccccc2)cs1`, the Potency was 62.9 µM (active).
In the case of `CCCCN(CCCC)C(=O)N(CCCC)CCCC`, the “activity change, negative = cytotoxicity” value was 0.827% (inactive).
With `C/C=C1/C(=O)C[C@H]2[C@@H]3CCC4=CC(=O)CC[C@]4(C)[C@H]3CC[C@]12C` the Potency was 60.9 µM (active).
With `Oc1ccc(N=Nc2ccccc2)cc1` the Potency was 61.9 µM (active).
In the case of `CNc1ccc(O)cc1`, the Potency was 13.7 µM (active).
For `Nc1ccc2cc(S(=O)(=O)O)cc(O)c2c1N=Nc1ccccc1C(F)(F)F`, the Potency was 54.5 µM (active).
With `CSc1cnc(C)cn1` the “activity change, negative = cytotoxicity” value was -0.108% [at 240 µM] (inactive).
For `CN(C)CCCOC1(Cc2ccccc2)CCCCCC1`, the “activity change, negative = cytotoxicity” value was -0.567% [at 42.5 µM] (inactive).
With `NC(=O)N1C(=O)C(C(=O)c2cc(Cl)cs2)c2cc(F)c(Cl)cc21` (stereo not given) the Potency was 61.1 µM (active).
In the case of `N#CC1(c2ccc(F)cc2)CCC(=O)CC1`, the “activity change, negative = cytotoxicity” value was 5.84% [at 42.5 µM] (inactive).
In the case of `CCCCCCCCCCCCCC[P+](CCCC)(CCCC)CCCC` (tested in a mixture with another compound), the Potency was 7.74 µM (active).
With `NC(=O)CC[C@@H]1NC(=O)[C@H](Cc2ccccc2)NC(=O)[C@H](Cc2ccc(O)cc2)NC(=O)CCSSC[C@@H](C(=O)N2CCC[C@H]2C(=O)N[C@@H](CCCN=C(N)N)C(=O)NCC(N)=O)NC(=O)[C@H](CC(N)=O)NC1=O` the “activity change, negative = cytotoxicity” value was -0.0475% [at 42.5 µM] (inactive).
For `N=C1N=C(N)c2ccccc21`, the Potency was 61.1 µM (active).
For `CCCCCCCCNC(C)C(O)c1ccc(SC(C)C)cc1` (stereo not given), the Potency was 16.8 µM (active).
In the case of `Oc1cccc(-c2c3nc(c(-c4cccc(O)c4)c4ccc([nH]4)c(-c4cccc(O)c4)c4nc(c(-c5cccc(O)c5)c5ccc2[nH]5)CC4)C=C3)c1`, the Potency was 13.3 µM (active).
For `ON=C1CCCC1`, the “activity change, negative = cytotoxicity” value was -0.605% (inactive).
In the case of `COc1cccc(N)c1`, the Potency was 24.5 µM (active).
For `Nc1cc(C(F)(F)F)ccc1S`, the Potency was 26.6 µM (active).
With `CNC(=O)c1ccccc1` the “activity change, negative = cytotoxicity” value was -2.6% (inactive).
With `CCN1/C(=C/C=C/c2sc3ccccc3[n+]2CC)Sc2ccccc21` the Potency was 1.46 µM (active).
For `CSc1ccc(C(=O)c2[nH]c(=O)[nH]c2C)cc1`, the “activity change, negative = cytotoxicity” value was 1.67% [at 42.5 µM] (inactive).
In the case of `CN1CCC(Nc2ncc3ncnc(Nc4ccc(F)c(Cl)c4)c3n2)CC1`, the Potency was 29.8 µM (active).
In the case of `[Cl][Au]([Cl])[Cl]`, the Potency was 24.3 µM (active).
With `CCCCCOC(=O)CCCC` the “activity change, negative = cytotoxicity” value was 6.72% (inactive).
For `OCCN1CCN(CC/C=C2/c3ccccc3Sc3ccc(C(F)(F)F)cc32)CC1`, the Potency was 29.8 µM (active).
With `C=CC(=O)OCC(CO)(COC(=O)C=C)COC(=O)C=C` the Potency was 2.74 µM (active) and 6.11 µM (active).
For `CO[Si](CCCNc1ccccc1)(OC)OC`, the “activity change, negative = cytotoxicity” value was -0.341% (inactive).
For `[Cl][Bi]([Cl])([c]1ccccc1)([c]1ccccc1)[c]1ccccc1`, the Potency was 3.05 µM (active).
In the case of `O=C(OCC(COC(=O)c1ccccc1)(COC(=O)c1ccccc1)COC(=O)c1ccccc1)c1ccccc1`, the “activity change, negative = cytotoxicity” value was -1.42% (inactive).
In the case of `CCCN(CCC)C(=O)C(CCC(=O)OCCCN1CCN(CCOC(=O)Cc2c(C)n(C(=O)c3ccc(Cl)cc3)c3ccc(OC)cc23)CC1)NC(=O)c1ccccc1` (stereo not given), the Potency was 26.6 µM (active).
With `CCN(CCC#N)c1ccc(N=Nc2c(Cl)cc([N+](=O)[O-])cc2Cl)cc1` the Potency was 48.6 µM (active).
With `CCCC(c1cc(C(C)(C)C)c(O)cc1C)c1cc(C(C)(C)C)c(O)cc1C` the Potency was 13.9 µM (active).
In the case of `O=C1c2ccccc2Cc2ccccc21`, the Potency was 30.9 µM (active).
In the case of `OCc1c[nH]c2ccccc12`, the Potency was 64.8 µM (active).
In the case of `O=C(OCC1CO1)C1CCCCC1C(=O)OCC1CO1` (stereo not given), the Potency was 68.7 µM (active).
In the case of `O=S1(=O)CC(Cl)(Cl)C(Cl)(Cl)C1`, the Potency was 0.686 µM (active).
% is set by controls: 0 for no effect and ±100 for the full control effect; potency is the fitted concentration of half-maximal effect.
